PubChem BioAssay (NCI)
About 83,000 compounds went through this panel and 20% of them were active in at least one assay; those are over-represented in the sample as a whole.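 In brief: 96-well plates, 48 h treatment, single concentration, percent growth endpoint.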 Values without a mark were called inactive. Calls of active or inactive are those of the source. The calls were made as follows: active = growth percent below 10; inactive = the rest.

Each compound was assayed on MDA-MB-468 breast (assay: NCI-60 one-dose screen, 48 h (100 = growth as untreated, 0 = no growth, -100 = all killed)). Conditions: 10 µM unless noted.
Compound `O=C1/C(=C/c2ccc(C(F)(F)F)cc2)COc2ccc(O)cc21` has a growth of 100%. `CCOC(=O)C(c1ccccc1)N1C(=O)c2ccccc2C1=O` (stereo not given) was tested, and the growth was 137%. `NC(=N\N=C/c1cccc([N+](=O)[O-])c1)/C(N)=N\N=C/c1cccc([N+](=O)[O-])c1` was tested, and the growth was 64.9%. For `c1ccc2oc(-c3cnc4nonc4n3)cc2c1`, the growth was 98.9%. `Cc1cc2c(cc1C)[n+](Cc1ccc3ccccc3n1)cn2Cc1ccc2ccccc2n1` was tested, and the growth was -35.5% (active). `N#CCCN(CCCN1CCOCC1)CN1C(=O)c2ccccc2C1=O` gave a growth of 92.2%. For `CC[C@@H](C)/C=C(C)/C=C/C(=O)c1c(O)c(-c2ccc(O)cc2)cn(OC2CC(=O)CCC(C)OC(=O)CC2O)c1=O` (stereo not given in full), the growth was -29.9% (active). With `COc1ccc(-c2ccc(-c3ccc(C(=N)N)nc3)s2)cc1Cl` the growth was -51.8% (active). With `O=C(O)c1nc(-c2ccccc2)oc1N1CCOCC1` the growth was 99.8%. Compound `COc1cc(C(=O)NNC(=O)c2ccc(NC(=O)CCl)cc2)cc(OC)c1OC` has a growth of 70.3%. In the case of `COc1cc(/C=C2\C(=O)Nc3cc(C)c(O)cc32)cc(OC)c1OC`, the growth is reported as 29.3%. With `CCc1ccc2c(c1)N(CCO)C1=C(C(=O)OC1)C2c1ccccc1` (stereo not given) the growth was 104%. In the case of `c1cc(OCCN2CCCCCC2)ccc1CNc1ccc2nc(CCC3CCCCC3)[nH]c2c1`, the growth is reported as 58.2%. `O=S(=O)(Nc1cccc2ccccc12)c1ccc(-c2cnc(C3CC3)o2)cc1` was tested, and the growth was 0.881% (active). `CC1(C)C2CC1C1(/C=N/NC(N)=S)C(C2)C(C#N)(C#N)C1(C#N)C#N` (stereo not given) was tested, and the growth was 76.6%. With `O=C(/C=C/c1ccco1)c1ccccc1O` the growth was 60.7%. In the case of `O=c1oc2ccc(Br)cc2c(=O)n1-c1ccc(Br)cc1F`, the growth is reported as -11.7% (active). Compound `OC[C@@H](O)[C@@H](O)CO` has a growth of 102%. With `CCOC(=O)c1ccc2c(c1)nc(-c1ccccc1)n2C1CCCCC1` the growth was 118%. For `CCCCC1COc2cccc3c(SCC(=O)N(C)c4cccc(Cl)c4)cc[n+]1c23` (stereo not given), the growth was 104%. `C=C(C)[C@@H]1CC[C@]2(c3nnc(-c4ccncc4)o3)CC[C@]3(C)[C@H](CC[C@@H]4[C@@]5(C)CCC(=O)NC(C)(C)[C@@H]5CC[C@]43C)[C@@H]12` gave a growth of 92.7%. `O=C(NCCCl)Nc1ncccc1OCc1ccccc1` showed a growth of 104%. With `O=C1CCc2c(sc3[nH]c(=S)n(-c4cc(C(F)(F)F)cc(C(F)(F)F)c4)c(=O)c23)C1` the growth was -14.2% (active). With `Nc1ccn(C2OC(F)(CO)C(O)C2F)c(=O)n1` (stereo not given) the growth was 76.2%. `CN1C(=O)/C(=C/c2ccc(C(=O)Nc3ncc(Cc4ccc(Cl)cc4)s3)cc2)SC1=S` showed a growth of 25.2%. In the case of `O=C(CCn1cc[n+](CC(=O)c2ccc(-c3ccccc3)cc2)c1)Nc1cccc2cccnc12`, the growth is reported as -16.8% (active). `CC1CN(S(=O)(=O)c2oc(-c3ccc(Cl)cc3)nc2C#N)CC(C)O1` (stereo not given) was tested, and the growth was 70%. Work on `C/C1=C\CC[C@@]2(C)O[C@H]2[C@H]2OC(=O)C(CN3CCN(CC4C(=O)O[C@H]5[C@H]4CC/C(C)=C/CC[C@@]4(C)O[C@@H]54)CC3)[C@@H]2CC1` (stereo not given in full) yielded a growth of 46.1%. With `Cc1ccc(NCCNCC(C)(C)O)c2c(=O)c3ccc(Cl)cc3sc12` the growth was -28.9% (active). For `O=C1C=C(OCC=C(Cl)Cl)C(=O)c2ccccc21`, the growth was 41.5%. With `N#CN1CC[C@H](C(=O)Nc2ncc(-c3ccncc3)s2)C1` the growth was -35.7% (active). `CCOC(=O)Cn1c(O)c(N=Nc2ccc(S(N)(=O)=O)cc2)c2cc(Br)ccc21` was tested, and the growth was 96.4%. `CSc1nc2c(c(=O)n1C)CN(Cc1ccccc1)C(=O)CN2` was tested, and the growth was 71.3%. `O=C(NCc1ccc(Cn2c(=O)sn(-c3ccccc3)c2=O)cc1)OCc1ccc2c(Br)cc(Br)c(O)c2n1` was tested, and the growth was -67.5% (active). `COc1cc2c3c(c4c5ccccc5[nH]c4c2c(OC)c1OC)C(=O)N(O)C3=O` gave a growth of 32.7%. `O=C1NC(SCc2ccc(F)cc2)=N/C1=C/c1cccc(OCc2ccc(Cl)cc2)c1` showed a growth of 62.9%. Compound `COc1c(-c2c3sc(=O)[nH]c3nc3c2c(=O)[nH]n3C(C)C)cc2c(c1OC)OCO2` has a growth of 102%. For `O=C1OCC2=C1C(c1ccccc1)c1cc3c(cc1N2CCO)OCO3` (stereo not given), the growth was 9.26% (active). For `Clc1ccc2c(N3CCN(c4ccnc(NC5CCCCC5)n4)CC3)ccnc2c1`, the growth was 29.4%. In the case of `N=C(N)c1ccc(-c2ccc(-c3ccccc3)s2)cc1`, the growth is reported as -39.2% (active).
